# From PubChem BioAssay AID1403 (National Center for Advancing Translational Sciences (NCATS), 2008)
# Inconclusive results are not listed. Active and inactive are the calls of the source. Calls follow the shape of the dose curve; as a rule, active = well fitted curve in the direction sought with a large enough effect in the signal ratio; inconclusive = small, poorly fitted or top-dose-only effect, or a change in a side signal; inactive = no such curve, though single readings can be large or run the other way; the % refers to the signal ratio.
# Target: Follicle-stimulating hormone receptor (Homo sapiens) (UniProt P23945)
# Experiment: Counterscreen for Agonists of Thyroid Stimulating Hormone Receptor: HTRF Activity in a Follicle Stimulating Hormone Receptor Cell Line
# Details: HEK293-FSHR cells, 30 min; series mostly up to 91.7 µM
# From the text: NIH Chemical Genomics Center [NCGC] NIH Molecular Libraries Screening Centers Network [MLSCN] MLSCN Grant: 1 X01 MH080680-01 PI Name: Dr. Marvin Gershengorn, NIH NCGC Assay Overview: Confirmation of Thyroid Stimulating Hormone Receptor Agonists TSH is an alpha/beta heterodimeric glycoprotein hormone secreted from the anterior pituitary gland which belongs to the glycoprotein hormone family. The actions of TSH are mediated by a seven-transmembrane receptor, which upon TSH binding couples preferentially to the G-alpha (s) protein (Gs), resulting in activation of adenylate cyclase and increase in cyclic adenosine 3', 5' monophosphate (cAMP). The TSH receptor (THSR) is mainly expressed in thyroid follicular cells and regulates their growth and function. Recombinant TSH is used to activate TSHR in patients with thyroid cancer receiving thyroid hormone suppression therapy and to screen for residual tumor after surgery, but it is expensive and must be administered intramuscularly. An orally active small molecule TSHR agonist would serve as an invaluable research tool for studying TSHR pharmacology and physiology, and would have multiple advantages in therapeutic settings. However, no selective small molecule agonist of the TSH receptor exists, and no small molecule screen for TSHR agonists has ever been reported. In order to confirm specificity of the compounds to the TSHR, a confirmatory assay was conducted on a similar family member, the Follicle Stimulating Hormone (FSH) receptor, transfected into a HEK 293 cell line, using an orthogonal detection technology to measure cAMP stimulation: antibody-based Homogeneous Time Resolved Fluorescence (HTRF).
# NCGC Assay Protocol Summary: Homogeneous Time Resolved Fluorescence (HTRF) cAMP Assay. HEK 293 cells stably transfected with a vector containing the FSH receptor and maintained under hygromycin selection were obtained from the laboratory of Dr. Marvin Gershengorn. Compounds were assayed using a HTRF cAMP detection kit (Cisbio) on the FSH receptor transfected cell line. Briefly, 750 cells were plated in 2.5 ul/well of complete media (DMEM containing 10 % FCS, and 100 uM RO 20-1724) in 1536 well solid bottom white plates and 23 nl/well compound in DMSO solution or controls was added. Following 30 minute incubation at room temperature, 2.5 ul/well of labeled d2 cAMP and 2.5 ul/well of anti-cAMP antibody (both diluted 1:20 in lysis buffer) were added to each well using a flying reagent dispenser (Aurora Discovery, San Diego) . Plates were measured using the Envision plate reader (PerkinElmer, Boston, MA) with excitation at 330 nm and emissions of 615 nm and 660 nm. Keywords: Follicle Stimulating hormone FSH, Thyroid-stimulating hormone TSH, TSHR, TSHR agonist, quantitative high throughput screening, qHTS, HTS, probe identification, CNG, cAMP, cyclic nucleotide gated ion channel PubChem
row,Compound,outcome
1,COc1ccc(C(=O)N(Cc2ccco2)Cc2cccs2)cc1,inactive
2,COc1ccc(C(=O)N(Cc2ccco2)Cc2cccs2)c(O)c1,inactive
3,NC(=O)c1nsc(C(=O)N(CC(=O)NC2CCCC2)Cc2ccc3c(c2)OCO3)c1N,inactive
4,COc1cc(OC)c(C(=O)N(Cc2ccco2)Cc2cccs2)cc1OC,inactive
5,O=C(COC(=O)C12CC3CC(CC(O)(C3)C1)C2)NCc1ccco1,inactive
6,O=C(COC(=O)C12CC3CC(CC(Cl)(C3)C1)C2)NCc1ccco1,inactive
7,CCn1c(=O)c(C(=O)CN2CCCc3ccccc32)c(N)n(Cc2ccccc2)c1=O,inactive
8,COc1ccc(C(=O)N(Cc2ccco2)Cc2cccs2)c(OC)c1,inactive
9,O=C(COC(=O)C12CC3CC(CC(C3)C1)C2)NCC1CCCO1 (stereo unspecified),inactive
10,O=C(COC(=O)C12CC3CC(CC(C3)C1)C2)NCc1ccco1,inactive
11,O=c1c2c(-c3ccccc3)csc2ncn1/N=C/c1cn(-c2ccccc2)nc1-c1cccs1,inactive
12,NC(=O)c1nsc(C(=O)N(CC(=O)NCc2ccc3c(c2)OCO3)C2CCCC2)c1N,inactive
13,O=C1C2C3CCCC3=C3CCCC3C2C(=O)N1c1ccccc1Cl (stereo unspecified),inactive
14,NC(=O)c1nsc(C(=O)N(CC(=O)NCc2ccc3c(c2)OCO3)C2CCCCC2)c1N,inactive
15,O=C1C2C3CCCC3=C3CCCC3C2C(=O)N1c1ccc(F)cc1 (stereo unspecified),inactive
16,O=C(COC(=O)C12CC3CC(CC(Br)(C3)C1)C2)NCc1ccco1,inactive
17,COc1ccc(C2Nc3ccccc3C(=O)N2Cc2ccco2)cc1COc1ccc([N+](=O)[O-])cc1 (stereo unspecified),inactive
18,O=C1CC(c2ccccc2)CC2=C1C(c1ccco1)n1nc(C(F)(F)F)nc1N2 (stereo unspecified),inactive
19,Cc1sc2ncn(/N=C/c3cn(-c4ccccc4)nc3-c3ccccc3)c(=O)c2c1C,inactive
20,COc1ccc(C2Nc3ccccc3C(=O)N2Cc2ccco2)cc1COc1c(C)cccc1C (stereo unspecified),inactive
21,CC(NC(=O)COC(=O)c1ccco1)C12CC3CC(CC(C3)C1)C2 (stereo unspecified),inactive
22,O=C1C2C3CCCC3=C3CCCC3C2C(=O)N1c1ccc(Cl)cc1 (stereo unspecified),inactive
23,COc1ccc(C2Nc3ccccc3C(=O)N2Cc2ccco2)cc1COc1ccc(NC(C)=O)cc1 (stereo unspecified),inactive
24,O=C1C2C3CCCC3=C3CCCC3C2C(=O)N1c1cccc(Cl)c1 (stereo unspecified),inactive
25,Cc1nn(-c2ccccc2)c(N2CCCC2)c1/C=N/n1cnc2scc(-c3ccccc3)c2c1=O,inactive
26,COc1ccc(C2Nc3cccc(O)c3C(=O)N2Cc2ccccc2)cc1COc1ccc(NC(C)=O)cc1 (stereo unspecified),inactive
